From the supplement of paper PMC11732987, “Enantioselective OTUD7B fragment discovery through chemoproteomics screening and high-throughput optimisation” (Communications Chemistry, 2025)

Columns and labels:
Assay in all cases: log2 ratio of Biotin-Ahx-Ub-VS probe labelling (fragment/DMSO); higher = less target engagement (more negative = stronger competition), active = hit call of the paper (q ≤ 0.05, log2 ratio ≤ -1)
Details in all cases: compound concentration: 200 uM; treatment time: 3 h
USP19 = molecular target: T1, USP19 (UniProt O94966)
T1 sequence (whole entry): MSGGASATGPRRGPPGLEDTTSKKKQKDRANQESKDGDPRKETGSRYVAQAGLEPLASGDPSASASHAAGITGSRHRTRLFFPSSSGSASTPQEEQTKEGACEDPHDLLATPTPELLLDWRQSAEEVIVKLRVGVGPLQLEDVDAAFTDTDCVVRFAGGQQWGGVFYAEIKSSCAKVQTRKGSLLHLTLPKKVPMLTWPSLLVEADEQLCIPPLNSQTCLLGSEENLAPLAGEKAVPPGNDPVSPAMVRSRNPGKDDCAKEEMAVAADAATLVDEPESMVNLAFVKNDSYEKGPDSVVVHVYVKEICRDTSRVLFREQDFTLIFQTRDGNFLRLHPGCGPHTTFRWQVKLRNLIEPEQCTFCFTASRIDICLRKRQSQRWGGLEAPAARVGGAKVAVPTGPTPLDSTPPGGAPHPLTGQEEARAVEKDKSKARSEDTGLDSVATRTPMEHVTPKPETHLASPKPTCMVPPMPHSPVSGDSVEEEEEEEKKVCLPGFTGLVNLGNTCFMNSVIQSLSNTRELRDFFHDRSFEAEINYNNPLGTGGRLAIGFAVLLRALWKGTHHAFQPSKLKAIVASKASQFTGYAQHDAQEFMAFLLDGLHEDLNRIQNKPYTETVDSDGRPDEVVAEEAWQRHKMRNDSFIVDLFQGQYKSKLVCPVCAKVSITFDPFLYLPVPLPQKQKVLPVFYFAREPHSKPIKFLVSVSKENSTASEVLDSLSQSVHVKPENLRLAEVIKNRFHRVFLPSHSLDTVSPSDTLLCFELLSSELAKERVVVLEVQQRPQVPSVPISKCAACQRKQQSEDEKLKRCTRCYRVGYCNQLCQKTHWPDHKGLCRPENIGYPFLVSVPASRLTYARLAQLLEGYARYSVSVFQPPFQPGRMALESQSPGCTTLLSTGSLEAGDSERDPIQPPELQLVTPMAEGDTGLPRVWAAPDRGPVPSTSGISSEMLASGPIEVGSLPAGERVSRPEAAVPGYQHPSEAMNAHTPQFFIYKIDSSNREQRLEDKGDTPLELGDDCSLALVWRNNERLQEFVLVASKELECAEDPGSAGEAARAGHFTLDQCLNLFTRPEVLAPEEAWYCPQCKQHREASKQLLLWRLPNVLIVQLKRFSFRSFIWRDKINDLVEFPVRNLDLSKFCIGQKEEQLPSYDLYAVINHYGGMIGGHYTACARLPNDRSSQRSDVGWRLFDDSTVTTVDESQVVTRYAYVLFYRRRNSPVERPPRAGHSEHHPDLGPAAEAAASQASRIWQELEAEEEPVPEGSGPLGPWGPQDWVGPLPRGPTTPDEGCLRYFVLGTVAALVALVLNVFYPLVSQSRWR
How it was run: (§1)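 Triplicate samples of HEK293T lysate, 495 µg each, received fragment at 200 µM or vehicle for 3 h, followed by Biotin-Ahx-Ub-VS (0.5 µM final) for 1 h. After NeutrAvidin enrichment of labelled DUBs and LysC/trypsin digestion, peptides were run by diaPASEF LC-MS/MS. The values are average log2 fragment/vehicle ratios from global-median-normalised Spectronaut label-free quantities, tested by unpaired t-test on proteins having ≥2 unique peptides.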

USP22 = molecular target: T2, USP22 (UniProt Q9UPT9)
T2 sequence (whole entry): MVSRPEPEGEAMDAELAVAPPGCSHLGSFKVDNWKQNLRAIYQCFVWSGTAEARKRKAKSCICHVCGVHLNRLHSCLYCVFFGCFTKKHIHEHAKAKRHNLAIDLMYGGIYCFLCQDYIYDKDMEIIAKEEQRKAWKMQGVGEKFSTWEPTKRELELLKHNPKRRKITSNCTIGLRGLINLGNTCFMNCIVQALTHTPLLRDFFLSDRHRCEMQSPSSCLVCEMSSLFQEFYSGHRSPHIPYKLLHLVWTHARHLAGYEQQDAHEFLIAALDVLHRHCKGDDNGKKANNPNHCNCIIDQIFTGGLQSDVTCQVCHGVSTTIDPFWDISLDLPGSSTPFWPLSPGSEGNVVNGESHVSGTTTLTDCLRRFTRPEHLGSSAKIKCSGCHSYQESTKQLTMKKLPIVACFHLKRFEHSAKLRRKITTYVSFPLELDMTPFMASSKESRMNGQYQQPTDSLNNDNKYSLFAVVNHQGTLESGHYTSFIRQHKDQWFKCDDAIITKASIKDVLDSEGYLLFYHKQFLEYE
How it was run: as §1

USP24 = USP24 (UniProt Q9UPU5)
Sequence of USP24 (Q9UPU5 whole entry): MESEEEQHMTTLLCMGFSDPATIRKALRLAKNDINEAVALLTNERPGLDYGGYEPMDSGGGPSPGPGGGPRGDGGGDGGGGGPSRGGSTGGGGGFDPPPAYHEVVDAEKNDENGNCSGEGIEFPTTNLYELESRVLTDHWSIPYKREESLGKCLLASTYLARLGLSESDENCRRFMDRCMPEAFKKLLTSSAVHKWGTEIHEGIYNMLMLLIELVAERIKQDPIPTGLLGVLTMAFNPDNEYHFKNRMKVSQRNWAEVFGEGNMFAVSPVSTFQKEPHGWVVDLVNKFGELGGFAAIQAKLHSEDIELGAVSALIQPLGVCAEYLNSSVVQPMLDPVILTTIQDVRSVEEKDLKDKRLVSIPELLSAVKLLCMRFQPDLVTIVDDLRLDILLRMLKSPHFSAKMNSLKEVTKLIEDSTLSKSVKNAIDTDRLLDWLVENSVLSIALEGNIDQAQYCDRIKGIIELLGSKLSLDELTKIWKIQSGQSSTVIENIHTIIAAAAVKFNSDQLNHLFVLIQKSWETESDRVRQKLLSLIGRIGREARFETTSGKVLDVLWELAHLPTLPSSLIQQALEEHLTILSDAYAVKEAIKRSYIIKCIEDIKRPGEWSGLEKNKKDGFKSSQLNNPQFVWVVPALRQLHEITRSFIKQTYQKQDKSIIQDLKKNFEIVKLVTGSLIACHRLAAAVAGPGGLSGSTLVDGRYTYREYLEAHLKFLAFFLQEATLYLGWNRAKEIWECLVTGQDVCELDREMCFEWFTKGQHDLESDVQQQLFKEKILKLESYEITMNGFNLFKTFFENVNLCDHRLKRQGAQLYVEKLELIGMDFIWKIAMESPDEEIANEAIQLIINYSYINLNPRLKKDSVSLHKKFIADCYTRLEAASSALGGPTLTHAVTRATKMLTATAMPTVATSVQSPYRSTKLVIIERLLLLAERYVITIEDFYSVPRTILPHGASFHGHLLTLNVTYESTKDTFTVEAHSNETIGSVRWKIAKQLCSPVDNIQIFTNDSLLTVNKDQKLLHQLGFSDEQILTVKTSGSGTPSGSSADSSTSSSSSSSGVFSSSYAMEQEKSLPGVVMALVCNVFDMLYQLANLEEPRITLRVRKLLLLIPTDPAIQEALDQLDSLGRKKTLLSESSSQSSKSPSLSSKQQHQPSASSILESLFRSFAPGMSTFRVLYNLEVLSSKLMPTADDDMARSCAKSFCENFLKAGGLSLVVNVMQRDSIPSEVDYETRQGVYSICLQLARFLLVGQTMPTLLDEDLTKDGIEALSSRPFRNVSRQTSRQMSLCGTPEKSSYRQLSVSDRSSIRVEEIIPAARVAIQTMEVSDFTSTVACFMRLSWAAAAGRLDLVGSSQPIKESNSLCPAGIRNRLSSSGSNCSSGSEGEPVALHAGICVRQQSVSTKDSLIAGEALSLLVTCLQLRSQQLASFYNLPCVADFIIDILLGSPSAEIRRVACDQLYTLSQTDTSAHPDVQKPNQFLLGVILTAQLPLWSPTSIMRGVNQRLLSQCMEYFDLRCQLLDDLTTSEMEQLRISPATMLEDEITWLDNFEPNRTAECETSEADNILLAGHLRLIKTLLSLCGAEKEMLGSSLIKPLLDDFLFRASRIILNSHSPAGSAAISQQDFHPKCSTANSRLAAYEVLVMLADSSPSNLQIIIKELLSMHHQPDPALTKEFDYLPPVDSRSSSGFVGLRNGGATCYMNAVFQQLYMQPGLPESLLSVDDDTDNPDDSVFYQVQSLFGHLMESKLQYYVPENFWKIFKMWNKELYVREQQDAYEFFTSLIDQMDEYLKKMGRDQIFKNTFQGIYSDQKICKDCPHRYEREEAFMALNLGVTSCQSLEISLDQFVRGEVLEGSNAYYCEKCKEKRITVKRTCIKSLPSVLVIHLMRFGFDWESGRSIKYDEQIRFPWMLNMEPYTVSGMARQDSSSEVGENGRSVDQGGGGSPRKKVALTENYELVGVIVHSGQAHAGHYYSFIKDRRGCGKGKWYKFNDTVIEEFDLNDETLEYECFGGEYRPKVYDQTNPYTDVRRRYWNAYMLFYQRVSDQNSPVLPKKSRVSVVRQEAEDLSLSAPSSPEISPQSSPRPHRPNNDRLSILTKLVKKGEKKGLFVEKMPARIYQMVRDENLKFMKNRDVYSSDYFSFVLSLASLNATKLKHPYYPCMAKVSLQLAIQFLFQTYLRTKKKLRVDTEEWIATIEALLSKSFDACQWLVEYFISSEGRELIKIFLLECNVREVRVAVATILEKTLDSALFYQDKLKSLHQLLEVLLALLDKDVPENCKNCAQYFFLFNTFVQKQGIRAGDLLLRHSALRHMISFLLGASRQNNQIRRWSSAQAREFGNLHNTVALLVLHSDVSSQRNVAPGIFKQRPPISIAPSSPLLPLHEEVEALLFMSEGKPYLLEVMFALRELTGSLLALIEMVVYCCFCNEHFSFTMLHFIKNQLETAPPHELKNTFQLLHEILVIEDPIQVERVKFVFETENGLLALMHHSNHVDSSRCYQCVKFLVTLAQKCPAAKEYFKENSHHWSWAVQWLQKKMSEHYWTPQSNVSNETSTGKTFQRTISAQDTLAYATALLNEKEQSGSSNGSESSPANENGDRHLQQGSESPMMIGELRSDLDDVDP
How it was run: as §1

USP25 = molecular target: T3, USP25 (UniProt Q9UHP3)
T3 sequence (whole entry): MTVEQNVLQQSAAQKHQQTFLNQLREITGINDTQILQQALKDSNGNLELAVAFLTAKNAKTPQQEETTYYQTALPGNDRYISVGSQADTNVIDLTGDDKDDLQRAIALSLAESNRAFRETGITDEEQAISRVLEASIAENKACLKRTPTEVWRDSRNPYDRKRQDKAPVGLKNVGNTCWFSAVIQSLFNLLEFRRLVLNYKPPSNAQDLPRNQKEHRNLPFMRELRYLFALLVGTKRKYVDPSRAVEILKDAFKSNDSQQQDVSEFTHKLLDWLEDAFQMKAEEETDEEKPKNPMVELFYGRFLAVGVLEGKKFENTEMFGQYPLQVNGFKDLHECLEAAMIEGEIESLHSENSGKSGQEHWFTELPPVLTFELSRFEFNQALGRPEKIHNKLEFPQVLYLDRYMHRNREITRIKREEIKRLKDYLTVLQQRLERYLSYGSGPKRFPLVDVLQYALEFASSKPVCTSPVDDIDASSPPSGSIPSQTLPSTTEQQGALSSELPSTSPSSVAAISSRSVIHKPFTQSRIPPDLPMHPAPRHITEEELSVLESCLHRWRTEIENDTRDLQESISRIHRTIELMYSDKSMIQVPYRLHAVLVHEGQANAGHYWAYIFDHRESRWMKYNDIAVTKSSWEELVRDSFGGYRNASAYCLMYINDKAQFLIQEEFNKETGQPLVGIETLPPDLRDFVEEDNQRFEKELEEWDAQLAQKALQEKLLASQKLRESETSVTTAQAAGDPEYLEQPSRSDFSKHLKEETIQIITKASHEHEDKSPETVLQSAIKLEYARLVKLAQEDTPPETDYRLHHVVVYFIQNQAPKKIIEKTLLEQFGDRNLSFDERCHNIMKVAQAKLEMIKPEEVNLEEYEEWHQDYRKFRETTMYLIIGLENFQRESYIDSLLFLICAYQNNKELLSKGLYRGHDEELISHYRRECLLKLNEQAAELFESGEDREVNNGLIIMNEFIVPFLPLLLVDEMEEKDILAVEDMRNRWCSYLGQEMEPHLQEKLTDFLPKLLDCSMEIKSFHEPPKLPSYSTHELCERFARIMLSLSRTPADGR
How it was run: as §1

USP28 = molecular target: T4, USP28 (UniProt Q96RU2)
T4 sequence (whole entry): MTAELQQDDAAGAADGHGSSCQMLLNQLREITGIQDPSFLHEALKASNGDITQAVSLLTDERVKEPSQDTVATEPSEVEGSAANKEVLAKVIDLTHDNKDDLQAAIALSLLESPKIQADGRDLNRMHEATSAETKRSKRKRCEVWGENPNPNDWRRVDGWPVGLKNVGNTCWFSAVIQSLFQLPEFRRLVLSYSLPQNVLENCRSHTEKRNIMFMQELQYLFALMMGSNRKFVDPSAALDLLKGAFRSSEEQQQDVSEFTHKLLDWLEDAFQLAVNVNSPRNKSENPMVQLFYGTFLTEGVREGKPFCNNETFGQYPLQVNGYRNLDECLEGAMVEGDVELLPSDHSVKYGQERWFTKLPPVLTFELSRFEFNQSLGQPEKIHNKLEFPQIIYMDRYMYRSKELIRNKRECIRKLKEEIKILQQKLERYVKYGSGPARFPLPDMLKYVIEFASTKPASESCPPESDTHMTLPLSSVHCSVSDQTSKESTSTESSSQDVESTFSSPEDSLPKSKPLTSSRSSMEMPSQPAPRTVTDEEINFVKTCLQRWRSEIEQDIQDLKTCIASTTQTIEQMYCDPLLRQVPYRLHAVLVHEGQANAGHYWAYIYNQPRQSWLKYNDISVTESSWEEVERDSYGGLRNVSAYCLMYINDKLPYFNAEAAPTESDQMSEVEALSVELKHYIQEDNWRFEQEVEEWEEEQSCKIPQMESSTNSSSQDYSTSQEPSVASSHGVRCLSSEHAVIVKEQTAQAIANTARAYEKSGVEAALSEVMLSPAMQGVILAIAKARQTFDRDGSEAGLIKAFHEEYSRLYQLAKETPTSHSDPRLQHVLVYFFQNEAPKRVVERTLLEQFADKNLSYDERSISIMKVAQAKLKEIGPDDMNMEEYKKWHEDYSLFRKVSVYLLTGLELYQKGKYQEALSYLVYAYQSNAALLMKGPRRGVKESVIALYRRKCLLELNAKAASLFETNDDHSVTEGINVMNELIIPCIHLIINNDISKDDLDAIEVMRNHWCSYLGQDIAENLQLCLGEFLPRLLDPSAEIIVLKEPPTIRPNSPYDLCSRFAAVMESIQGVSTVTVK
How it was run: as §1

Measured: log2 ratio of Biotin-Ahx-Ub-VS probe labelling

O=C(CCl)Nc1cccc(NC(=O)c2ccccc2)c1
inactive: USP19 0.0261 | USP22 0.406 | USP24 0.05 | USP25 -0.383 | USP28 -0.173
